LmPK inh: qHTS Assay for Inhibitors of Leishmania Mexicana Pyruvate Kinase (LmPK). AID 1721, 2009. purified LmPK, Kinase-Glo ATP luminescence, 1 h. Potency, µM (highest dose often 57.5 µM), inactives show at the top dose activity change, negative = inhibition, most hits filed as inhibitors. Q27686. 0.37% of 290,000 active; note: potency is the fitted concentration of half-maximal effect; % is set by controls: 0 for no effect and ±100 for the full control effect
Target sequence (Q27686 whole entry, looked up): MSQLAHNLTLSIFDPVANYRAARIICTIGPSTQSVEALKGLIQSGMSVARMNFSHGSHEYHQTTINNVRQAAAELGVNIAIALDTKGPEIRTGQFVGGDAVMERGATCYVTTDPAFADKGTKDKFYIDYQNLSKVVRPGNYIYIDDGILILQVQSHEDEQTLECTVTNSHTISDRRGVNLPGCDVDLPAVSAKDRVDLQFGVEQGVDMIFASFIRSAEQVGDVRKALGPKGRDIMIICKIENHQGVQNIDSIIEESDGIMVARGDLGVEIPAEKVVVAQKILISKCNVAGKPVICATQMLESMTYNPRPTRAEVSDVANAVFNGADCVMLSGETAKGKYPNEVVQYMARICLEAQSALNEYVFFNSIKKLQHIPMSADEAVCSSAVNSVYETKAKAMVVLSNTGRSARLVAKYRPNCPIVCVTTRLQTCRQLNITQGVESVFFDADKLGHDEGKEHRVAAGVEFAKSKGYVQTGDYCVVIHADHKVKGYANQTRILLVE
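In 50 mM imidazole pH 7.2 with 7 mM MgCl2, LmPK (0.1 nM) turned over PEP (0.5 mM) and ADP (0.1 mM) for 1 h at room temperature. Luciferase read-out of ATP.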
Shiga toxin inh: A qHTS for Small Molecule Inhibitors of Shiga Toxin; Vero cells, Shiga toxin protein synthesis inhibition reporter; inhibition, % at 38.7 µM; 9.2% of 290,000 active; in the data active = inhibition mostly above about 28%, no sharp cut-off; inactive = mostly below about 43%; note: 0% is about no effect
CHX counter: Cycloheximide Counterscreen for Small Molecule Inhibitors of Shiga Toxin; cell reporter, cycloheximide protein synthesis inhibition counterscreen; 12% of 300,000 active; max response, %; in the data active = max response mostly above about 13%, no sharp cut-off; inactive = mostly below about 14%; note: read at 38.3 µM for the half of the compounds with a filed dose; 0% is about no effect
Pf growth 48h: Primary qHTS for delayed death inhibitors of the malarial parasite plastid, 48 hour incubation. 5.9% of 310,000 active. Potency, µM (doses to about 28.7 µM), for inactives: top-dose activity change, negative = inhibition, usual class: inhibitors. P. falciparum luciferase growth in erythrocytes, 48 h; note: potency is the fitted concentration of half-maximal effect; % is set by controls: 0 for no effect and ±100 for the full control effect
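Luminescence readout; reporter = integrated firefly luciferase in P. falciparum. RBC culture at 2% hematocrit, 0.1% parasitemia final, 37 C/5% CO2; decreased signal taken as growth inhibition.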
Pf growth 96h: Primary qHTS for delayed death inhibitors of the malarial parasite plastid, 96 hour incubation; 6.9% of 320,000 active; P. falciparum luciferase reporter growth, 96 h; Potency, µM (highest dose often 28.7 µM), inactives show top-dose activity change, negative = inhibition, actives largely listed as inhibitors; note: potency is the fitted concentration of half-maximal effect; % is set by controls: 0 for no effect and ±100 for the full control effect
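Parasite growth measured via integrated firefly luciferase reporter in P. falciparum. Infected erythrocytes at 2% hematocrit, 0.05% parasitemia final were treated 96 hours at 37 C under 5% CO2, and luminescence was read.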
* = called active by the depositor; i = inactive; u = inconclusive; x = no result shown; + = active, no number; [ ] = another dose, or the depositor's remark. Only some compounds are listed: those with a hit (about 22% of all), similar ones and a draw of the others. Unless noted, calls come from the whole dose curve; as a rule, active = well fitted inhibition curve with a large enough effect; inconclusive = small, poorly fitted or top-dose-only effect, or another doubt; inactive = no such curve, though single readings can be large or run the other way.

SMILES | LmPK inh | Shiga toxin inh | CHX counter | Pf growth 48h | Pf growth 96h
Cc1ccc(S(=O)(=O)N2CCC(Oc3cccc(C(F)(F)F)c3)CC2)cc1 | 5% | -4 | -9 | 2% | 2.3µM*
Cc1ccc(S(=O)(=O)N2CC=C(c3ccc(F)cc3)CC2)cc1 | 0% | -3 | -1 | -11% | 0%
Cc1cc(-c2nnc(-c3ccccc3)c(-c3ccccc3)n2)c(C)o1 | 0% | -9 | -4 | 13µM* | u
Cc1ccc(NC(=O)COC(=O)C2CC(=O)N(Cc3ccccc3)C2)cc1S(=O)(=O)N(C)C (centres undefined) | -4% | -6 | -1 | -5% | -2%
C/C(=N\NC(=O)c1ccco1)c1ccc(NC(=O)c2ccccc2)cc1 | -12% | 72* | 35* | 325% | 13µM*
Cc1ccccc1-n1c(/C=C/c2ccc(N(C)C)cc2)nc2ccccc2c1=O | x | -6 | -2 | x | x
O=c1oc2ccc(Cl)cc2cc1-c1ccccc1 | -5% | -2 | 4 | 9% | 88%
NC(=S)N/N=C/c1coc2c(ccc3ccccc32)c1=O | -7% | 33 | 24* | 52% | 51%
Nn1c(COc2ccccc2F)nnc1SCC(=O)NC1CCCCC1 | x | x | x | 57% | -6%
COc1ccc(OCCCC(=O)Nc2ccc3c(c2)OCCO3)cc1 | 3% | + | 11 | -12% | -2%
Brc1ccc2nc(-c3ccncc3)c(NC3CCCC3)n2c1 | 3% | -8 | -3 | u | 3%
COC(=O)C[N+](C)(C)CC#Cc1ccccc1 | -6% | 0 | -4 | -5% | u
Cc1ccc(Nc2ncnc3ccccc23)cc1 | -6% | 119* | 62* | 148% | 3%
Cc1cc(S(=O)(=O)Nc2ccc(C(=O)NCc3ccncc3)cc2)ccc1F | x | x | x | u | -1%
COc1cc(/C=C(/C#N)C(=O)Nc2ccccc2)ccc1OCc1ccc(C(=O)O)cc1 | 0% | 36 | 25 | -1% | -98%
O=C(COc1ccccc1)Nc1ccc(N2CCN(C(=O)c3ccco3)CC2)cc1 | 12% | -4 | 4 | u | u
Cn1c(-c2ccsc2)c(-c2cccs2)c2cc(-c3ccc4[nH]ccc4c3)ccc21 | x | x | x | 5.2µM* | 5.9µM*
O=C(c1ccccc1)N(Cc1cccs1)C1CCS(=O)(=O)C1 (centres undefined) | 2% | -13 | -2 | 43% | 0.37µM*
O=C(CCn1c(=O)[nH]c2ccsc2c1=O)NCc1ccc(F)cc1 | -2% | -6 | -1 | u | 3%
CC(C)c1ccc(NC(=O)CN2C(=O)COc3ccc(S(=O)(=O)N4CCOCC4)cc32)cc1 | 8% | 12 | 14 | 11% | -2%
Cc1sc(=NC(=O)c2ccco2)n(C)c1-c1ccc(F)cc1 | -3% | 126* | 44* | 200% | 92%
NNC(=O)C1CC1c1ccccc1 (centres undefined) | 5% | -31 | -1 | 4% | 9.3µM*
O=C(CSc1ncnc2c1oc1ccccc12)Nc1ccccc1F | 8% | -14 | -1 | x | 8%
CC(C)c1ccc(/C=C2\SC(=O)N(CC(=O)NC3C=CS(=O)(=O)C3)C2=O)cc1 (centres undefined) | 3% | 27 | 12* | u | u
COc1ccc(OC)c(S(=O)(=O)NC(C)(C)C)c1 | 3% | -3 | -2 | 10% | x
SMILES | LmPK inh | Shiga toxin inh | CHX counter | Pf growth 48h | Pf growth 96h
CCOc1ccc(Oc2ccc(C(F)(F)F)cc2N)cc1 | 5% | 44 | 16* | 29% | -5%
COc1ccc(C2/C=C\CN(Cc3ccccc3)C(C)C(=O)N2Cc2ccc(F)cc2)cc1 (centres undefined) | x | 62* | 36* | x | x
Cn1nnnc1SCC(=O)Nc1ccc(C(=O)N2CCN(Cc3ccccc3F)CC2)cc1 | x | x | x | u | -20%
O=C(Nc1cccc2cccnc12)C1CCCC1 | 0% | 15 | 9 | 12% | 4%
COc1ccc2c(c1)OC(c1ccccc1)(C(F)(F)F)NC2=O (centres undefined) | 6% | 10 | -4 | 2.9µM* | u
O=C(N=C1SC2CS(=O)(=O)CC2N1CCc1ccc(F)cc1)C1CCCCC1 (centres undefined) | -1% | 16 | 1 | 8% | 23%
Cc1ccc(NC(=S)Nc2cccnc2)c(S(=O)(=O)N2CCCCC2)c1 | 1% | 19 | -2 | -1% | u
COc1cccc(C(=O)NCC(=O)N2CCC(C)CC2)c1 | -4% | 35 | 25* | 76% | 74%
COc1ccc(N/N=C(/C)c2cnnc(-c3ccccc3)n2)cc1 | -2% | 30 | 2 | u | 0.37µM*
CC(C)NC(=O)c1ccc(COc2ccc(C(C)(C)C)cc2)o1 | -2% | 160* | 95* | -15%[0.00184 µM] | u
O=C(CCn1c(=O)[nH]c2ccccc2c1=O)NCCSCc1ccccc1 | 1% | -10 | 7 | 0% | -12%
CC(C)Oc1cccc(C(=O)C2CCCN(Cc3cnc(N4CCOCC4)s3)C2)c1 (centres undefined) | -1% | -26 | 2 | u | 31%
CCCOC(=O)C(C)n1cnc2scc(-c3ccc(C)cc3)c2c1=O (centres undefined) | 5% | -26 | 3 | u | 46%
CCN(CCn1cccn1)C(=O)c1cc(COc2ccccc2SC)on1 | -5% | 94* | 65* | 1% | 19%
Cc1ccc(N2CCN(C(=O)N3CCOCC3)CC2)c(C)c1 | -1% | 13 | 2 | 8% | u
CN(C(=O)c1ccc(OC2CCN(Cc3ccccn3)CC2)cc1)C1CCCCC1 | -10% | 22 | 21* | u | u
Cc1ccc(S(=O)(=O)NN2C(=O)c3ccccc3NC2c2ccccc2)cc1 (centres undefined) | 7% | 98* | 24* | -1% | u
CCOC(=O)O[C@@H](C)OC(=O)[C@@H]1N2C(=O)[C@@H](NC(=O)[C@@H](N)c3ccccc3)[C@H]2SC1(C)C | x | x | x | -2%[12.8 µM] | 7%[12.8 µM]
COc1ccccc1CCC(=O)Nc1ccc(OC)c(S(=O)(=O)N2CCOCC2)c1 | x | x | x | -8% | u
COc1ccc2nc(NC(=O)CSc3nccc(C)n3)sc2c1 | 5% | 22 | 8 | 2% | 0%
O=C(Nc1ccc([N+](=O)[O-])cc1)c1ccccc1F | 10% | 117* | 39* | 272% | u
Cc1cc(NCCCOC(C)C)n2c(nc3ccccc32)c1C#N | -1% | x | 1 | 5.2µM* | -6%
FC(F)(F)c1cnc(C(c2ccccn2)c2ncn[nH]2)c(Cl)c1 (centres undefined) | -1% | 20 | -1 | 12µM* | u
COc1cccc(NC(=S)N2CCN(S(=O)(=O)c3ccc(F)cc3)CC2)c1 | -5% | -7 | 6 | 1.9µM* | u
O=C(COC(=O)/C=C/c1ccccc1)NC1CCCCC1 | x | x | x | -24% | u
c1coc(CSc2ncnc3c2oc2ccccc23)c1 | 3% | 85* | 57* | 132% | 152%
CC1=C(C(=O)N2CCN(c3cc(C)ccc3C)CC2)C2(CCC(C)CC2)OC1=O (centres undefined) | 0% | -17 | -1 | u | u
COCCNC(=O)c1cc2oc3ccccc3c2n1C | -4% | 89* | 62* | 144% | x
